The source of these data is PMC7862700, “An all-to-all approach to the identification of sequence-specific readers for epigenetic DNA modifications on cytosine”.

What all share (test): DAPPL (digital affinity profiling via proximity ligation, sequencing); 10 mM Tris-HCl pH 7.5, 50 mM NaCl, 1 mM DTT, 4% glycerol, room temperature, 30 min; GST-TFs on glutathione beads, 16-mer random dsDNA library, 0.1% formaldehyde crosslink after washing; high values mean tight binding
One experiment deals with T1, FLI1 (Homo sapiens, UniProt Q01543 1-452).
T1 sequence: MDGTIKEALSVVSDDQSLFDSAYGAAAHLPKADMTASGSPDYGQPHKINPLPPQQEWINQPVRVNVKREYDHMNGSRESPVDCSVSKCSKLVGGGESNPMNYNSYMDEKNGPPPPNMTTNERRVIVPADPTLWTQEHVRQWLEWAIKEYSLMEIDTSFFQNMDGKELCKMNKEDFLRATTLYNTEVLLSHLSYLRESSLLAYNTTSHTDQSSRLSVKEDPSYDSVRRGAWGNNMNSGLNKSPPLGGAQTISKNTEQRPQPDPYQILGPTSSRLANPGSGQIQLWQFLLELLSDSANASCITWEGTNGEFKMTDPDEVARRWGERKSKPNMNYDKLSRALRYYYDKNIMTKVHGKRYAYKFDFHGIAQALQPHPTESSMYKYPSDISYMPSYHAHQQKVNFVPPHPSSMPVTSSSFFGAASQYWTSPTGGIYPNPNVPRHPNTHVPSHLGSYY
The conditions noted are these: protein: recombinant; tags: N-terminal GST; dsDNA, one strand shown. The method in brief:
(§1)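 Sequencing on an Illumina NextSeq500 followed washing, crosslinking with 0.1% formaldehyde, proximity ligation (BsaI/T4 ligase, 1 h, 37 °C) and PCR amplification of pools that had been incubated for 30 min at room temperature with 200 nmole of a random double-stranded 16-mer DNA library in Tris/NaCl/DTT/glycerol buffer. Each pool held DNA-barcoded human transcription factors, expressed in yeast as GST fusions and captured on glutathione beads, plus a tag-only sample. Binding signal is a hexamer's read frequency for a factor divided by its frequency in the tag-only sample.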

Another experiment deals with T2, ELK1 (Homo sapiens, UniProt P19419 1-428).
T2 sequence: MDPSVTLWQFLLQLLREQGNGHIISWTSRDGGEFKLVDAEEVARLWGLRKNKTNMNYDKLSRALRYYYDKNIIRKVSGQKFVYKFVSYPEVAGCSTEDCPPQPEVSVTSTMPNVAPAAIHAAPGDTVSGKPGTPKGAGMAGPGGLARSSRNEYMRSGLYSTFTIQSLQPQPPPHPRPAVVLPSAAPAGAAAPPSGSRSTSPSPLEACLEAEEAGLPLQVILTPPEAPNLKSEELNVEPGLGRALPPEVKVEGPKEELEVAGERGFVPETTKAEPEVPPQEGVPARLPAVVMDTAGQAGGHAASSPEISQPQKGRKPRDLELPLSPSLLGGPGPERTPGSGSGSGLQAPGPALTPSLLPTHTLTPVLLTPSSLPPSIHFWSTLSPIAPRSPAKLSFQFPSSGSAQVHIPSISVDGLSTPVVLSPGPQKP
The conditions noted are these: protein: recombinant; tags: N-terminal GST; dsDNA, one strand shown. The gist of the method:
as §1

A further experiment concerns the target T3, GABPA (Homo sapiens, UniProt Q06546 1-454).
T3 sequence: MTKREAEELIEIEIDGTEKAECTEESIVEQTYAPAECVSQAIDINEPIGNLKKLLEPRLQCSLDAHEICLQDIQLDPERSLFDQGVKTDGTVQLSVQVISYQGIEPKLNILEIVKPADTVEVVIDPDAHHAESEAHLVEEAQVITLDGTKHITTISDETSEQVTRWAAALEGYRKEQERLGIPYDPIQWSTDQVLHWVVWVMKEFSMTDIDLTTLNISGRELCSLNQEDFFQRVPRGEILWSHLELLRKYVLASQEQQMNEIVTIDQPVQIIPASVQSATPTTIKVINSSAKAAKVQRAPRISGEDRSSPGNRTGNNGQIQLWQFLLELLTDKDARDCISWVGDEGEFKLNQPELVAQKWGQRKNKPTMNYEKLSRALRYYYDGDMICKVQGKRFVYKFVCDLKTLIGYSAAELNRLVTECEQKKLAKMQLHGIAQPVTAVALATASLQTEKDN
The conditions noted are these: protein: recombinant; tags: N-terminal GST; dsDNA, one strand shown. The method in brief: as §1

Another experiment addresses T4, ERG (Homo sapiens, UniProt P11308 1-479).
T4 sequence: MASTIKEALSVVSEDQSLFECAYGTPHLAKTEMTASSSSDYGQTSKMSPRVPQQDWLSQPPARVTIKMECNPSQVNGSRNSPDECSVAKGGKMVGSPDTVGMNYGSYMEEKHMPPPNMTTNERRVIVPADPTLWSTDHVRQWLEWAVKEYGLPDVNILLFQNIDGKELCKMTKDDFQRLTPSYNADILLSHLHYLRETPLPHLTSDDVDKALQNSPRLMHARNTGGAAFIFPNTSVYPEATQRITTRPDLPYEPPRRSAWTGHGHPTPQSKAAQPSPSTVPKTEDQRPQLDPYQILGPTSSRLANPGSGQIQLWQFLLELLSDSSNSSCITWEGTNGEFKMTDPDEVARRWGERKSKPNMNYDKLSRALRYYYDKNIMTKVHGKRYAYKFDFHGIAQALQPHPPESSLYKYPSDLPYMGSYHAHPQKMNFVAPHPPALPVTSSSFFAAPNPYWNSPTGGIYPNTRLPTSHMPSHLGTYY
The conditions noted are these: protein: recombinant; tags: N-terminal GST; dsDNA, one strand shown. The method in brief: as §1

The next experiment has as its target ELF1 (Homo sapiens, UniProt P32519 1-619). The conditions noted are these: protein: recombinant; tags: N-terminal GST; dsDNA, one strand shown. The method in brief:
as §1

In the next experiment the target is T5, EHF (Homo sapiens, UniProt Q9NZC4 1-300).
T5 sequence: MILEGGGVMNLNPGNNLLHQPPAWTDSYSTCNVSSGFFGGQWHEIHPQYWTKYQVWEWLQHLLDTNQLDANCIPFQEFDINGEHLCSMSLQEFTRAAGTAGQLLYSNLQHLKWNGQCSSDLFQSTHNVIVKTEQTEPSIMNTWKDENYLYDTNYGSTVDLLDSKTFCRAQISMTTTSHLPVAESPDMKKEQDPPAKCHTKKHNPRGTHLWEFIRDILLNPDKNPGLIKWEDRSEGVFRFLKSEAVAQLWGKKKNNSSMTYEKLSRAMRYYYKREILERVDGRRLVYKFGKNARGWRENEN
The following applies: protein: recombinant; tags: N-terminal GST; dsDNA, one strand shown. The method in brief:
as §1

The next experiment deals with SPI1 (Homo sapiens, UniProt P17947 1-270). The following applies: protein: recombinant; tags: N-terminal GST; dsDNA, one strand shown. The gist of the method: as §1
The target of a further experiment is SPIB (Homo sapiens, UniProt Q01892 1-262). The conditions noted are these: protein: recombinant; tags: N-terminal GST; dsDNA, one strand shown. The gist of the method: as §1
Sequence of SPIB (Q01892 whole entry): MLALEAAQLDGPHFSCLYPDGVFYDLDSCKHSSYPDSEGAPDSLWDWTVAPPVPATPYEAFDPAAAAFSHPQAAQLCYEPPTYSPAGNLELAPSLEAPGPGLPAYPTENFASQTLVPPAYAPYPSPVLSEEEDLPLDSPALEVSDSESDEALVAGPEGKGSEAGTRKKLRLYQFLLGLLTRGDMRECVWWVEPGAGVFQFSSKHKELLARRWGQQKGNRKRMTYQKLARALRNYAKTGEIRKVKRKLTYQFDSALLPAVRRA
The target in the next experiment is T6, ELK3 (Homo sapiens, UniProt P41970 1-407).
T6 sequence: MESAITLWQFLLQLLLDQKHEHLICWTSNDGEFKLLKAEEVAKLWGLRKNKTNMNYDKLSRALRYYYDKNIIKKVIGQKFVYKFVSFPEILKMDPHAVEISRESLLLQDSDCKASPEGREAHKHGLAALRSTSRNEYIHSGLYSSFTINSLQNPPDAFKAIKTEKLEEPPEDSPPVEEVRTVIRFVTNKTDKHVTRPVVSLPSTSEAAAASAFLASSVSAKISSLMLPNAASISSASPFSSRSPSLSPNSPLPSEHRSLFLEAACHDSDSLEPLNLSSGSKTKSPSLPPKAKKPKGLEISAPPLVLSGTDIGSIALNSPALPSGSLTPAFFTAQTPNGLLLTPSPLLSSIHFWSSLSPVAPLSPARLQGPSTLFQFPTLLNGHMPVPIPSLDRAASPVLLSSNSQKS
The conditions noted are these: protein: recombinant; tags: N-terminal GST; dsDNA, one strand shown. The gist of the method: as §1

The next experiment has as its target T7, FEV (Homo sapiens, UniProt Q99581 1-238).
T7 sequence: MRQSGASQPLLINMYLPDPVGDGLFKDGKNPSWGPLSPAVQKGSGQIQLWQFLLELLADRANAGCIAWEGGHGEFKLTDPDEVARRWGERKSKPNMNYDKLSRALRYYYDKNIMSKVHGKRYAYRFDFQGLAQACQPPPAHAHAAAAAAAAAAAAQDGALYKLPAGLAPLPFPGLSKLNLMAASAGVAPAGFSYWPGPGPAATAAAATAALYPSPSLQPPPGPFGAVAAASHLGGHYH
The conditions noted are these: protein: recombinant; tags: N-terminal GST; dsDNA, one strand shown. The gist of the method:
as §1

Another experiment addresses ETV5 (Homo sapiens, UniProt P41161 1-510). The conditions noted are these: protein: recombinant; tags: N-terminal GST; dsDNA, one strand shown. The gist of the method: as §1
The next experiment has as its target HSF1 (Homo sapiens, UniProt Q00613 1-529). The conditions noted are these: protein: recombinant; tags: N-terminal GST; chain copies: 3; dsDNA, one strand shown. The gist of the method:
as §1

A further experiment addresses T8, SPIC (Homo sapiens, UniProt Q8N5J4 1-248).
T8 sequence: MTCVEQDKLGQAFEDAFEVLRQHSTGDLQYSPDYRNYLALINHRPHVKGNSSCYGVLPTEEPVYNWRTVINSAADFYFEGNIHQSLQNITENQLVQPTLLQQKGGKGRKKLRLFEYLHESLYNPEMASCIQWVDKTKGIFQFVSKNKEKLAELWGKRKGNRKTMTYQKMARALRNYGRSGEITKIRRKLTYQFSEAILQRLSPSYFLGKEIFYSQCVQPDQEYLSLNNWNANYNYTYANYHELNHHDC
The following applies: protein: recombinant; tags: N-terminal GST; dsDNA, one strand shown. The method in brief: as §1

Another experiment deals with ELF4 (Homo sapiens, UniProt Q99607 1-663). The conditions noted are these: protein: recombinant; tags: N-terminal GST; dsDNA, one strand shown. The method in brief: as §1
Sequence of ELF4 (Q99607 whole entry): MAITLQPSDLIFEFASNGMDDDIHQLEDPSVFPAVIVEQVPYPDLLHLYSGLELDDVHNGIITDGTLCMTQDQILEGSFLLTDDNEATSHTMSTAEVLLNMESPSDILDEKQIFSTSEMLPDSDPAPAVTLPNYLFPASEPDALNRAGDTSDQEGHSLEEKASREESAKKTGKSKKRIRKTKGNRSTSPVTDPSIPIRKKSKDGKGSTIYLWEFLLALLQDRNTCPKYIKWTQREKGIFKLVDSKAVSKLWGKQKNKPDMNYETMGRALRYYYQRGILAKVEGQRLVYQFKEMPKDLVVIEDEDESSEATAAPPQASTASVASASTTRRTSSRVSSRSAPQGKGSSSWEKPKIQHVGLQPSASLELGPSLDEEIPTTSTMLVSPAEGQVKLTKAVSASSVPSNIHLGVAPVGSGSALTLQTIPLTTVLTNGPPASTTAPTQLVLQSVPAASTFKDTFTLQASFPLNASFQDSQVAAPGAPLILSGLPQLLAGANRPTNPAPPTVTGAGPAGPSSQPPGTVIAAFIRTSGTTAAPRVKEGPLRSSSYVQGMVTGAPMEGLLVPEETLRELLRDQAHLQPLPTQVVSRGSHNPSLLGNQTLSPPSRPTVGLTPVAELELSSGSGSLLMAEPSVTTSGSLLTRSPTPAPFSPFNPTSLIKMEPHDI
Another experiment concerns the target T9, ELK4 (Homo sapiens, UniProt P28324-2 1-405).
T9 sequence: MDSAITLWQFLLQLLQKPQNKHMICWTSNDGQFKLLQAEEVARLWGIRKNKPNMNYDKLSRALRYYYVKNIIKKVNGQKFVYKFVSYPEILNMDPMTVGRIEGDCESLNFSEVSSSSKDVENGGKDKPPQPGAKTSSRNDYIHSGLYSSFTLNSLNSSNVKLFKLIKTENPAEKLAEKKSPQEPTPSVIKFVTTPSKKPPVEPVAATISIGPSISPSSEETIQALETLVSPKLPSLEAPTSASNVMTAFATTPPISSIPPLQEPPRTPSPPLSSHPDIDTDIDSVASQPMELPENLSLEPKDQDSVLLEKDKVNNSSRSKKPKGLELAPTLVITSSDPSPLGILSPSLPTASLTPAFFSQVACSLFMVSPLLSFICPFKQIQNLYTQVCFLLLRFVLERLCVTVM
The conditions noted are these: protein: recombinant; tags: N-terminal GST; dsDNA, one strand shown. The method in brief:
as §1

The next experiment addresses T10, ETV2 (Homo sapiens, UniProt O00321 1-342).
T10 sequence: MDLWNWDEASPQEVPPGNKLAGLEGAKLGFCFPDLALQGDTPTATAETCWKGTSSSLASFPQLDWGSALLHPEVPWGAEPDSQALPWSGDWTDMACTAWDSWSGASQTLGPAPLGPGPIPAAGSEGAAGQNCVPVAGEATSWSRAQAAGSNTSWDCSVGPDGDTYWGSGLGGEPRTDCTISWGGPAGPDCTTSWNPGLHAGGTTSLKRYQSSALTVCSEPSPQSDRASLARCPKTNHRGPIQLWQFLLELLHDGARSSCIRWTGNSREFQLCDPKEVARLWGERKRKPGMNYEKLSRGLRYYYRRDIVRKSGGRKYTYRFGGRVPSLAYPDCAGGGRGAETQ
The following applies: protein: recombinant; tags: N-terminal GST; dsDNA, one strand shown. The gist of the method:
as §1

Another experiment deals with T11, ELF3 (Homo sapiens, UniProt P78545 1-371).
T11 sequence: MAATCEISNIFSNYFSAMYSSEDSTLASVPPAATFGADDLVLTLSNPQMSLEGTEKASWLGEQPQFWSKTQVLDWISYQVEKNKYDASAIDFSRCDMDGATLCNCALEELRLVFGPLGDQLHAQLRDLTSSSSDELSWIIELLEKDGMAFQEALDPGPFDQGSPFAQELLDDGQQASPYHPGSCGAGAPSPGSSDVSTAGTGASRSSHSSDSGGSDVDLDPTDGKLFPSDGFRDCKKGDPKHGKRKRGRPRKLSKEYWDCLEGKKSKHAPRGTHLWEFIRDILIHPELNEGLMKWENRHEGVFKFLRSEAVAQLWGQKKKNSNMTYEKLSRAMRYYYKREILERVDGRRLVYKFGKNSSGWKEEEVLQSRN
The following applies: protein: recombinant; tags: N-terminal GST; dsDNA, one strand shown. The method in brief: as §1

A further experiment concerns the target ETV1 (Homo sapiens, UniProt P50549 1-477). The following applies: protein: recombinant; tags: N-terminal GST; dsDNA, one strand shown. The gist of the method:
as §1

Sequence of ELF1 (P32519 whole entry): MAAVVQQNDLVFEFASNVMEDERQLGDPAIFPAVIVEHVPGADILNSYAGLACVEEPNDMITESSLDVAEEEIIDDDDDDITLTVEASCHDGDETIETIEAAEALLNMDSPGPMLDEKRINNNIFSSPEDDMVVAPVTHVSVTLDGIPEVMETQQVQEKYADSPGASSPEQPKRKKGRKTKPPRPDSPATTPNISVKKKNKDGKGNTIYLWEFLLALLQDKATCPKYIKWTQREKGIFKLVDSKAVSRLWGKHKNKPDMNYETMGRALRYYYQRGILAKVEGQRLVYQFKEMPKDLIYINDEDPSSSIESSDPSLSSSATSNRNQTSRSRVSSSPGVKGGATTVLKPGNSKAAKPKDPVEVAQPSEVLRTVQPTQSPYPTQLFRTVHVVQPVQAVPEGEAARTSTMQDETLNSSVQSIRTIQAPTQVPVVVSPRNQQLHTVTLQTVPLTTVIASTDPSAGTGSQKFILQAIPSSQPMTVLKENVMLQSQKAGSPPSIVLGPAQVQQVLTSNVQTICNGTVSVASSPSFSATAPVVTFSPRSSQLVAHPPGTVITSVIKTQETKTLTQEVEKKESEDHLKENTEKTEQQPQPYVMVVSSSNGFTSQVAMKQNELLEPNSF
Sequence of ETV1 (P50549 whole entry): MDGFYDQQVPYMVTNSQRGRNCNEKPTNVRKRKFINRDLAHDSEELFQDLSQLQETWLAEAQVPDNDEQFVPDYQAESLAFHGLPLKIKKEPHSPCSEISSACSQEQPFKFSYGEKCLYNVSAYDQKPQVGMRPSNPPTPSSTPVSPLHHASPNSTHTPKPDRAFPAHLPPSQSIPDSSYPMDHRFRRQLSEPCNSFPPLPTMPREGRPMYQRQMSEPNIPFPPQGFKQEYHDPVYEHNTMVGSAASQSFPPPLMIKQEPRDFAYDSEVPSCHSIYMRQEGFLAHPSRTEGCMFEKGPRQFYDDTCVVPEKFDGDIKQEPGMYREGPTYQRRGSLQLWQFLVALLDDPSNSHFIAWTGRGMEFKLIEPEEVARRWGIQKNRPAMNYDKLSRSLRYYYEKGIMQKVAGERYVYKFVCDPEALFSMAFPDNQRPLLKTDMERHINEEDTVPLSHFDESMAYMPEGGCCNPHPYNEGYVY
Sequence of ETV5 (P41161 whole entry): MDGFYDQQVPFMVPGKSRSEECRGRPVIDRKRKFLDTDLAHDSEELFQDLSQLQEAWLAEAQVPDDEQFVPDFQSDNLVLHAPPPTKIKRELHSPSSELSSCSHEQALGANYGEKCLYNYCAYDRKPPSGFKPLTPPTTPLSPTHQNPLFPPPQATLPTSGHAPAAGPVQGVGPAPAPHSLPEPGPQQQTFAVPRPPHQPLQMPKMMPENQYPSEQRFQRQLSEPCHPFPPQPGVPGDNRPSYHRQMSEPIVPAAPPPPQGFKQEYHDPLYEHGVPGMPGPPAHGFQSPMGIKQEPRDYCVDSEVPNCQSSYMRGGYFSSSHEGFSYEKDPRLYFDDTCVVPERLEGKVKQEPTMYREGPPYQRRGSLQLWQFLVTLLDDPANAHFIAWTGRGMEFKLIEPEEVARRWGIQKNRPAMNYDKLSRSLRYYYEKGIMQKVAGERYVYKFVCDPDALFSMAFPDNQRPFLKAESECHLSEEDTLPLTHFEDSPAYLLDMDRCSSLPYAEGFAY
Sequence of HSF1 (Q00613 whole entry): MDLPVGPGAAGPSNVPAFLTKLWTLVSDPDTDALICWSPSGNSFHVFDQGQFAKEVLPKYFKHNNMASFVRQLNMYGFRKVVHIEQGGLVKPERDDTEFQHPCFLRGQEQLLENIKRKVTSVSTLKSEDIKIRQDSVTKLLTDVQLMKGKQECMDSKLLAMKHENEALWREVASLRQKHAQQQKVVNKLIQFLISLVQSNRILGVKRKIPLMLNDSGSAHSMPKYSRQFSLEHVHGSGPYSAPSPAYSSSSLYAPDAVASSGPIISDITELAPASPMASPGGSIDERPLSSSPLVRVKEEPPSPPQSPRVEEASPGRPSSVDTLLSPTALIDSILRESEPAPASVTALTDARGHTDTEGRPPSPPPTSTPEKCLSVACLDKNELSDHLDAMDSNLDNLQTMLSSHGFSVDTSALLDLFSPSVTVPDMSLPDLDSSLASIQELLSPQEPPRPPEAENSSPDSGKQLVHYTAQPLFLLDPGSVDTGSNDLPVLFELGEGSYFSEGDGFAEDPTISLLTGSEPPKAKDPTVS

TTCCGT: the binding signal with FLI1 is 1.79 fold enrichment (6-mer frequency, TF over GST control); with ELK1 it was 2.11 fold enrichment (6-mer frequency, TF over GST control); in the experiment with GABPA, 1.76 fold enrichment (6-mer frequency, TF over GST control); with ERG it was 2.13 fold enrichment (6-mer frequency, TF over GST control); with ELF1, 1.74 fold enrichment (6-mer frequency, TF over GST control); with EHF, 2 fold enrichment (6-mer frequency, TF over GST control). Further, the binding signal was 2.14 fold enrichment (6-mer frequency, TF over GST control) in the experiment with SPI1; 2.07 fold enrichment (6-mer frequency, TF over GST control) in the experiment with SPIB; 1.86 fold enrichment (6-mer frequency, TF over GST control) with ELK3; 1.86 fold enrichment (6-mer frequency, TF over GST control) in the experiment with FEV; 1.99 fold enrichment (6-mer frequency, TF over GST control) with ETV5; 1.02 fold enrichment (6-mer frequency, TF over GST control) with HSF1. The binding signal in the experiment with SPIC was 2.02 fold enrichment (6-mer frequency, TF over GST control); in the experiment with ELF4 it was 1.67 fold enrichment (6-mer frequency, TF over GST control); with ELK4 it was 1.89 fold enrichment (6-mer frequency, TF over GST control); with ETV2, 1.88 fold enrichment (6-mer frequency, TF over GST control); with ELF3, 1.74 fold enrichment (6-mer frequency, TF over GST control); with ETV1, 1.82 fold enrichment (6-mer frequency, TF over GST control).
